According to PubChem BioAssay:
Calls of active or inactive are those of the source. Unless noted, how the calls were made is not given here.

Tests used:
[1] = liver-stage malaria parasite load reduction – cell-based, known kinase inhibitor set, luminescence, hepatoma host viability (AID 624392); conditions: Plasmodium liver stage in hepatoma cells, luciferase luminescence, concentration not given here; liver cell % of control: measured here: host liver cell viability; parasite % of control: stronger effect = lower value;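 further: infected cells incubated roughly two days before readout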
[2] = altered dexamethasone sensitivity, NF-kB reporter, cell-based, luciferase, IL-1B stimulus (AID 624486); conditions: IL-1B + dexamethasone, luminescence; percent of negative control (+Dex): actives lie on both sides, concentration not given here; z-score: measured here: IL-1B alone, no Dex;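 on percent of negative control (+Dex): 100% = mean signal of vehicle control wells on the plate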
[3] = C. elegans survival during P. aeruginosa infection – whole organism (AID 651566);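 further: tested at 14 µM; sign flipped so higher z means a lower ratio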; conditions: C. elegans killed by P. aeruginosa, survival ratio
[4] = pro-inflammatory signaling induction in mouse macrophages – cell-based, murine, luminescence (AID 652131); conditions: murine macrophage pro-inflammatory reporter, stronger effect = higher value
[5] = molecular target: Cellular tumor antigen p53 (Homo sapiens) (UniProt P04637); assay: GFP-p53 level modulators in HPV16+ cells – imaging, known kinase inhibitor set, EGFP/DsRed ratio (AID 1053116); conditions: GFP-p53 stability, stronger effect = higher value; EGFP object count: measured here: GFP-p53 positive objects count;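 further: cells exposed to compounds for 24 h at 37 °C before reading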
[6] = inducers of IRF3 signaling, differentiated THP-1 – cell-based, PMA-stimulated THP-1, luminescence (AID 1053176); conditions: PMA-differentiated THP-1, IRF3 reporter luminescence; stronger effect = higher value
[7] = MELAS cybrid and Rieske KO viability enhancers – cell-based, MELAS cybrids, Rieske KO mouse fibroblasts, CellTiter-Glo, primary screen (AID 1508586;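 active means mean z-score across replicates of 1.96 or higher in either the MELAS or the Rieske mutant cell line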;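 further: z relative to plate mean and SD of compound and empty wells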); conditions: low glucose
[8] = MELAS cybrid survival, CellTiter-Glo 48 h, stronger effect = higher value
[9] = Rieske KO mouse fibroblast survival, CellTiter-Glo 72 h

Cellular tumor antigen p53 (Homo sapiens), sequence (P04637 whole entry, looked up): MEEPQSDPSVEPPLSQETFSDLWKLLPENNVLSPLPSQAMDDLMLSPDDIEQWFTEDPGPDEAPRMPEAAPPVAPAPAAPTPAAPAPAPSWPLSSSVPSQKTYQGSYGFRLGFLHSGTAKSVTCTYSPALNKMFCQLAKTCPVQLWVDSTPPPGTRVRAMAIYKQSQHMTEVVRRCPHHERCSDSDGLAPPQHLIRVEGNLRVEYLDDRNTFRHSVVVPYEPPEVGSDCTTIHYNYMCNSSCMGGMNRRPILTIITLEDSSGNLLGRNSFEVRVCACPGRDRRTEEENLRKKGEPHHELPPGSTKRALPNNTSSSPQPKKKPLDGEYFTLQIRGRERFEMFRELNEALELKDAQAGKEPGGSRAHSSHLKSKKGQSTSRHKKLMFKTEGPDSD

Compound	liver cell % of control [1] [%]	parasite % of control [1]	percent of negative control (+Dex) [2]	z-score [2]	z-score [3]	z-score [4]	EGFP object count [5]	EGFP/DsRed ratio [5]	fraction signal [6]	z-score [7, 8]	z-score [7, 9]
OCc1ccc(-c2nc(-c3ccc4c(c3)OCO4)c(-c3ccccn3)[nH]2)cc1	108	115% (inactive)	106% (inactive)	-0.455	-0.12 (inactive)	1.4 (inactive)	3.5	0.0782 (inactive)	0.0015 (inactive)	-0.819 (inactive)	-0.0179
Fc1ccc(-c2cc(C3CNNC3c3ccccn3)ccn2)cc1 (centres undefined)	162	60.9% (inactive)	81% (inactive)	-1.07	0 (inactive)	-0.015 (inactive)	3	0.0511 (inactive)	-0.0065 (inactive)	0.213 (inactive)	-0.249
COc1cc2ncnc(Nc3ccc4c(cnn4Cc4ccccc4)c3)c2cc1OC	114	129% (inactive)	71.5% (inactive)	-2.37	-0.95 (inactive)	3.16 (inactive)	4	0.17 (inactive)	0.032 (inactive)	0.162 (inactive)	-0.293
COC(=O)Nc1nc2ccc(Oc3ccc(NC(=O)Nc4ccccc4)cc3)cc2[nH]1	96.2	260% (inactive)	112% (inactive)	1.13	0.065 (inactive)	0.608 (inactive)	17.5	0.664 (inactive)	-0.0025 (inactive)	-0.73 (inactive)	-0.00674
COC(=O)Nc1nc2ccc(S(=O)(=O)c3ccc(NC(=O)Nc4cc(C(F)(F)F)ccc4F)cc3)cc2[nH]1	80	100% (inactive)	86.5% (inactive)	0.105	-0.105 (inactive)	2.68 (inactive)	1.5	0.00404 (inactive)	0 (inactive)	0.00101 (inactive)	-0.437
Oc1cccc(-c2nc(-c3ccccc3)[nH]c2-c2ccncc2)c1	111	13.2% (active)	124% (inactive)	1.75	0.81 (inactive)	1.63 (inactive)	2.5	0.0183 (inactive)	0.0025 (inactive)	-0.947 (inactive)	-0.653
Fc1ccc(-c2nn3ccccc3c2-c2ccncc2)cc1	99.4	91.2% (inactive)	90% (inactive)	0.26	-0.5 (inactive)	-0.011 (inactive)	4.5	0.0996 (inactive)	0.0045 (inactive)	0.183 (inactive)	-0.338
C#Cc1cccc(Nc2ncnc3ccc(OCCCCNCCS(C)(=O)=O)cc23)c1	80.2	197% (inactive)	70.5% (inactive)	-1.95	0.035 (inactive)	-0.695 (inactive)	4	0.148 (inactive)	0.0175 (inactive)	-0.125 (inactive)	-0.333
N#Cc1ccc(Oc2nccc(-c3c(-c4ccc(F)cc4)ncn3C3CCNCC3)n2)cc1	76.8	142% (inactive)	90.5% (inactive)	0.29	0.255 (inactive)	-0.275 (inactive)	1	0.00276 (inactive)	-0.0025 (inactive)	-0.193 (inactive)	-0.456
NS(=O)(=O)c1ccc(N=Nc2c(O)[nH]c3ccc(C(=O)NCCCn4ccnc4)cc23)cc1	94	116% (inactive)	83% (inactive)	-0.125	0.195 (inactive)	0.038 (inactive)	6	0.239 (inactive)	-0.0065 (inactive)	-0.0137 (inactive)	-0.000813
Fc1ccc(-c2ncn(CCCN3CCOCC3)c2-c2ccncc2)cc1	110	145% (inactive)	98.5% (inactive)	1.32	0.18 (inactive)	-0.092 (inactive)	4	0.0405 (inactive)	-0.0075 (inactive)	-1.02 (inactive)	0.219
CC1=C(C(=O)Nc2ccc3[nH]ncc3c2)C(c2ccc3ccccc3c2)CC(=O)N1 (centres undefined)	109	30% (inactive)	79% (inactive)	-1.06	-0.24 (inactive)	0.091 (inactive)	3	0.432 (inactive)	-0.014 (inactive)	0.693 (inactive)	-0.221
CCOc1ccc2c(-c3ccnc(Nc4cccc(C(F)(F)F)c4)n3)cnn2n1	69.9	174% (inactive)	78% (inactive)	0	0.335 (inactive)	-0.613 (inactive)	10	0.229 (inactive)	0.0035 (inactive)	-0.0749 (inactive)	-0.0737
OCCCNc1nccc(-c2c(-c3ccc(F)cc3)nn3cc(C(F)(F)F)ccc23)n1	124	77.5% (inactive)	106% (inactive)	1.02	0.765 (inactive)	0.66 (inactive)	2	0.0239 (inactive)	-0.0065 (inactive)	-0.607 (inactive)	0.0984
